# High-throughput results: PubChem, National Center for Advancing Translational Sciences (NCATS)
# Tau fluor counter = Counterscreen qHTS for Inhibitors of Tau Fibril Formation, Fluorescence Polarization | AID 1463, 2008 | Potency, µM (titrated, usually from 57.7 µM) | actives 0.93% (n = 280,000) | tau K18 P301L Alexa594 fluorescence, heparin fibrillization; also: nearly all actives have a fitted effect of over 55% in size
#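 Human tau K18 P301L (15 uM unlabeled, 0.24 uM Alexa 594-labeled) in 100 mM sodium acetate pH 7 with 20 uM heparin, 6 hr at 37 C. ThT 30 uM added, 1 hr ambient; Alexa 594 FP and total fluorescence read at 555/632 nm.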
# Tau fibril ThT = qHTS for Inhibitors of Tau Fibril Formation, Thioflavin T Binding | Microtubule-associated protein tau (Homo sapiens), P10636 | recombinant tau K18 P301L, heparin-induced fibrillization, ThT fluorescence | Potency, µM (highest dose often 57.4 µM), actives largely listed as inhibitors | actives 2.1% (n = 270,000); also: nearly all actives have a fitted effect of over 55% in size
#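 Fibril formation assay: tau K18 P301L at 15 uM with trace Alexa 594 label, heparin inducer 20 uM, pH 7 sodium acetate buffer, 37 C for 6 hr; endpoint ThT signal.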
# USP1 inh = Inhibitors of USP1/UAF1: Primary Screen. Ubiquitin carboxyl-terminal hydrolase 1 (Homo sapiens), O94782. recombinant USP1/UAF1, Ub-Rhodamine cleavage fluorescence. Potency, µM (titrated, usually from 57.1 µM), hits mostly inhibitors. actives 0.23% (n = 390,000). AID 743255, 2014; also: nearly all actives have a fitted effect of over 60% in size
# Target sequence (O94782 whole entry, looked up): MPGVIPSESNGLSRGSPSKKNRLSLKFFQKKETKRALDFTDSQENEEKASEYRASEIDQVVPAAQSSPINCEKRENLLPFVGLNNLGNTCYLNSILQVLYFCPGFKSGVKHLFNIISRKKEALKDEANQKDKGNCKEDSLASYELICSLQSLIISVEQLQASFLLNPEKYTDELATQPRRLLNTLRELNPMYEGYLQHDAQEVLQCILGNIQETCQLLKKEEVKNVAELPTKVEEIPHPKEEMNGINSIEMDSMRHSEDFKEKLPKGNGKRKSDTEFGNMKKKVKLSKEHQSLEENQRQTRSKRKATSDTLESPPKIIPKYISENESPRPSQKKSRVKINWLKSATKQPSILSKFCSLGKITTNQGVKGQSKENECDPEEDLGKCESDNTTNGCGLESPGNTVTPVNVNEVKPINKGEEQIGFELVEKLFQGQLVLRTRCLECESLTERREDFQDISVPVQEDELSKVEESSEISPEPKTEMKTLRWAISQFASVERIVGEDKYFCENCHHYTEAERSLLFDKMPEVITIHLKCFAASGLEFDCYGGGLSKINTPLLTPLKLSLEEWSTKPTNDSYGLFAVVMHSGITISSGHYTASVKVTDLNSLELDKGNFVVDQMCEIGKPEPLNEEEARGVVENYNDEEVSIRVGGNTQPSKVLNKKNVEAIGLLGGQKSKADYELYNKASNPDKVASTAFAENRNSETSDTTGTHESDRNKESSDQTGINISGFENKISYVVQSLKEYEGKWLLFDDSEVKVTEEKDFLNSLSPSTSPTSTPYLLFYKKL
#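 In this screen, compounds sit with the deubiquitinase complex (1nM) for 15 min at room temperature before Ub-Rho is added at 150nM final. Fluorescence rise is then followed for 6 reads every 60 seconds.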
# Tau FP inhib = qHTS for Inhibitors of Tau Fibril Formation, Fluorescence Polarization; K18 P301L tau heparin fibrillization, Alexa594 FP, 6 h; Microtubule-associated protein tau (Homo sapiens), P10636; actives 0.39% (n = 280,000); Potency, µM (titrated, usually from 57.7 µM), most hits filed as inhibitors; also: nearly all actives have a fitted effect of over 55% in size
#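 Compound effects on tau fibrillization are measured by Alexa 594 fluorescence polarization (ex 555, em 632 nm). K18 P301L tau is used at 15 uM with 0.24 uM labeled tracer, and 20 uM heparin induces aggregation over 6 hr at 37 C.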
# Coupling enz = qHTS Assay for Inhibitors of Fructose-1,6-bisphosphate Aldolase from Giardia Lamblia: Coupling assay counterscreen; coupling enzyme system counterscreen, AmpLite Red fluorescence; activity change, negative = inhibition, % at 58.2 µM, hits read low; actives 0.67% (n = 290,000); AID 2472, 2010; in the data active = activity change below about -30%
#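 Coupling enzymes only (glyceraldehyde-3-phosphate) + compound, at 57.5 uM final, 10 min RT; add substrate/coupling/AmpLite Red mix, 20 min RT; fluorescence ex 525/em 598 nm. Actives flag coupling-system interference.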
# A number is an active result; . = inactive; ? = inconclusive; / = no result given; [ ] = remark or other dose. Shown are actives, neighbours in structure and some others; about 2.3% of the full set was active somewhere. Unless noted, calls follow the shape of the dose curve; as a rule, active = well fitted curve in the direction sought with a large enough effect; inconclusive = small, poorly fitted or top-dose-only effect, or another doubt; inactive = no such curve, though single readings can be large; an effect the other way counts as inactive or inconclusive.
SMILES,Tau fluor counter,Tau fibril ThT,USP1 inh,Tau FP inhib,Coupling enz
COC(=O)CCC(=O)OC1(C)C(=O)C2=CN(CCCOC(C)C)C(c3ccc(OC)cc3)=CC2=C(Br)C1=O (centres undefined),.,16µM,28µM,?,-41
COC(=O)c1ccc(N)c(N=CC2=C(O)CC(C)(C)CC2=O)c1,.,.,.,.,.
O=C1/C(=C/c2cccs2)Sc2ccccc21,.,?,.,.,.
Cc1cccn2c(=O)c3cc(C(=O)N(Cc4ccccc4)C(C)C)sc3nc12,.,.,.,.,/
Cc1ccc(N2C(=O)CS/C2=C(\C(Cl)=C(Cl)Cl)[N+](=O)[O-])cc1,?,25.1µM,.,?,.
CC1(C)CC2(CC(c3ccc(F)cc3)c3ccc(O)cc3O2)NC(=S)N1 (centres undefined),.,/,.,.,.
COc1ccc(C(=O)Nc2ccc3nc(N4CCCCC4)cc(C)c3c2)c(OC)c1,?,?,.,.,.
COC(=O)CCC(=O)OC1(C)C(=O)C2=CN(Cc3ccccc3)C(c3ccc(OC)cc3)=CC2=C(Br)C1=O (centres undefined),.[11.6 µM],.[11.5 µM],?,.[11.6 µM],.
C/C(Cn1nnc([N+](=O)[O-])n1)=N\NC(=O)c1ccccc1Cl,.,.,.,.,-40.0
Cc1nc(C)c(-c2csc(Nc3ccccn3)n2)s1,/,/,.,/,.
O=S1(=O)CCOC[C@H](CC2CCCCC2)N1Cc1ccccc1Br,/,/,.,/,.
CN(C)c1ccc(CNc2ccc3c(c2)ncn3C)cc1,15.8µM[quencher],?,.,.,.
O=C(C[n+]1ccc(CCSc2ccc(F)cc2)cc1)c1ccccc1,.,28.2µM,.,?,.
O=[N+]([O-])c1cc(CN2CCOCC2)c2cccnc2c1O,.,.,.,.,.
COc1ccc2oc(=O)c(-c3csc(Nc4ccc(O)cc4)n3)cc2c1,3.2µM[quencher],2.2µM,.,.,.
CCCCCCCCCCCCC/C=C/[C@@H](O)[C@H](CO)NCCCCCCCC,.,.,/,.,.
[O-]/C(=C(\C(=S)Nc1cccc2ccccc12)[n+]1ccccc1)c1ccc2c(c1)OCCO2,?,12.6µM,?,?,-46.4
Cc1c(C(=O)Nc2ccncc2)sc2nc(-c3ccccc3)cn12,.,.,.,.,.
CNc1ccc(Br)cc(C(=O)/C=C/c2cc(OC)ccc2OC)c1=O,?,10µM,?,?,.
COc1cc(N(C)C)cc(CN(C)CCc2ccc([N+](=O)[O-])cc2)c1O,/,/,/,/,-54
Cc1ccc(S(=O)(=O)Nc2ccccc2)cc1[N+](=O)[O-],/,/,.,/,/
O=C1NC(=Nc2ccc3ccccc3c2)S/C1=C/c1ccco1,?,14µM,.,?,.
CCCN(CCC)C(=O)c1c[nH]c2ccc(S(=O)(=O)N(C)c3ccc(OCC)cc3)cc2c1=O,.,.,.,.,/
COc1cc(OC)c(NC(=O)CCc2ccccc2)cc1Cl,.,.,.,.,.
CCC(=O)N1CCc2cc(Br)cc(S(=O)(=O)N3CCC(C(=O)Nc4cccc(C)c4)CC3)c21,.,.,.[11.4 µM],.,/
SMILES,Tau fluor counter,Tau fibril ThT,USP1 inh,Tau FP inhib,Coupling enz
CCN1CC=C2C(C#N)=C(N)C(C#N)(C#N)C(c3cc(Cl)ccc3Cl)C2C1 (centres undefined),.,12.6µM,.,?,.
CC(NC(=O)CN1C(=O)NC2(CCCCC2C)C1=O)c1ccccc1 (centres undefined),/,/,.,/,/
CC(C)OCCCNC(=S)Nc1ccc(S(N)(=O)=O)cc1,.,.,.,.,-65
O=[N+]([O-])C1=CC=C2C(=NC3(CCCCC3)N2O)C1=NCCc1ccccc1,.,?,.,.,-65
CC1CCCN(c2ncnc3c2cnn3-c2ccc(F)cc2)C1 (centres undefined),.,.,.,.,/
CSc1ccc(C2NC(=O)c3c(sc4c3CCN(C)C4)N2)cc1 (centres undefined),.,.,?,.,.
Cc1ccc(CNC(=O)c2ccc3c(=O)n(CC4CCCO4)c(=S)[nH]c3c2)cc1 (centres undefined),.,.,.,.,.
O=C(Nc1ccc2nsnc2c1)N1CCCCCC1,.,.,.,.,.
O=C1CC(c2ccco2)CC(O)=C1C=Nc1cc(Cl)ccc1Cl (centres undefined),.,22.4µM,.,?,.
CC(C)[C@H](NC(=O)OCc1ccccc1)C(=O)OCC(=O)N1CCCCC1,/,/,.,/,/
Cc1cc(N=Nc2ccccc2C(=O)O)c(C)c(C)c1O,?,0.89µM,?,.,.
COc1ccc(C2=CC3=C(Br)C(=O)C(C)(OC(=O)c4ccc(Cl)nc4)C(=O)C3=CO2)cc1 (centres undefined),?,28.2µM,.,?,.
CN(C)c1ccc(C(=O)OCC(=O)N2CCOCC2)cc1,.,.,.,.,.
COc1ccc2nc(Nc3ccccc3OC)sc2c1,?,13µM,.,.,.
COc1ccc(-c2cn3cc(Cl)ccc3n2)cc1OC,.,?,.,.,-32
Cc1cc(C)n2nc(N)c(N=Nc3ccc4c(c3)OCO4)c2n1,.,.,.,.,.
O=C(c1ccccc1F)N1CCN(c2ccc([N+](=O)[O-])c(NCc3cccnc3)c2)CC1,.,15.8µM,.,.,.
O=C(/C=C/c1cccs1)c1ccc(N2CCOCC2)cc1,.,16µM,.,.,.
Cc1ccc(N=Nc2ccc(C)cc2NC(=O)Nc2ccccc2F)cc1,?,1.3µM,.,.,.
CCOc1cc(/C=C(/C#N)C(=O)Nc2ccc(O)cc2)cc(Br)c1O,?,8.9µM,?,.,.
COc1ccc(N/C=C/C(=O)c2ccc3c(c2)OCO3)cc1OC,?,5.01µM,.,.,.
CCCCCCCc1ccc(-c2ccc(O)cc2)nc1,14µM[quencher],?,.,?,.
CC(C)CNc1cc(N2CCCC2)ccc1[N+](=O)[O-],.,?,.,.,.
COC(=O)CCC(=O)OC1(C)C(=O)C2=COC(c3ccc(OC)cc3)=CC2=C(Br)C1=O (centres undefined),.,12.6µM,?,?,.
O=C(Cc1ccccc1Cl)NC1(O)C(=O)c2ccccc2C1=O,.,2.82µM,?,?,.
SMILES,Tau fluor counter,Tau fibril ThT,USP1 inh,Tau FP inhib,Coupling enz
O=C(Nc1ccc(N2CCCC2)c(S(=O)(=O)Nc2cccc(C(F)(F)F)c2)c1)c1cccs1,10µM[quencher],.,.,.,.
O=C(O)c1cc(Cl)ccc1-c1ccc(/C=C/c2cc(C(F)(F)F)[nH]c(=O)n2)o1,.,.,28µM,.,.
Cc1ccc(-c2nc(CCNC(=O)C(=O)Nc3ccc(C)c(Cl)c3)cs2)cc1,.,.,.,.,/
O=C(O)C1Nc2c(O)cccc2C2C=CCC12 (centres undefined),?,13µM,.,?,.
COc1cc(Br)c(C(=O)c2nccc3cc(OC)c(OC)cc23)cc1OC,/,/,10µM,/,.
COc1cccc(-c2ncnn2-c2sc3c(c2C#N)CCCCC3)c1OC,.,.,.,.,/
